The molecules below were run against Fibroblast growth factor 10 (Homo sapiens) (UniProt O15520) (assay: compounds binding fibroblast growth factor 10 – biochemical, small-molecule microarray, 635 nm fluorescence, primary screen (AID 1102)). Conditions: FGF10 binding, fluorescence 635 nm, higher = more signal.
Sequence of Fibroblast growth factor 10 (Homo sapiens) (O15520 whole entry, looked up): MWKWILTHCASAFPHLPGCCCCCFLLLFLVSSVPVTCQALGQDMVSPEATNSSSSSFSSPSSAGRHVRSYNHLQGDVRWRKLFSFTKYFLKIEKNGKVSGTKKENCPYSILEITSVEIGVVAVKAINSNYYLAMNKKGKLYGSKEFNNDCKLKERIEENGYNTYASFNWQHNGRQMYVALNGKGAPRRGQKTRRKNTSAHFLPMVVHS

Compound | composite z-score
CC(C)N1C(=O)C[C@@](C(=O)NCCN2CCOCC2)(c2ccc([N+](=O)[O-])cc2)[C@H]1c1ccc(CO)cc1 | -0.945
CN(C)CCCNC(=O)[C@@]1(Cc2ccccc2I)c2ccccc2C(=O)N(C2CCCCC2)[C@H]1c1ccc(CO)cc1 | 0.269
CC(C)N1C(=O)c2ccccc2[C@@H](C(=O)NCC(F)(F)F)[C@@H]1c1ccc(CO)cc1 | -0.746
CC(C)=C1C(=O)C(c2ccccc2)=C2CN3C(=O)N(CCc4ccccc4)C(=O)[C@]3(C)[C@H]21 | 0.139
COCCCNC(=O)[C@@]1(CCS(=O)(=O)c2ccccc2)COC(c2ccc(OCCCO)cc2)=N1 | 0.946
O=C1C2C=CC(C(O)C3CCCCC3)N(n3cnnc3)C2C(=O)N1Cc1ccccc1 (stereo not drawn) | 1.16

Each molecule was assayed on glycogen synthase kinase-3 (GSK3A per assay name; protocol says GSK3B) (assay: compounds binding glycogen synthase kinase-3 – biochemical, small-molecule microarray, 635 nm fluorescence, GSK3A, primary screen (AID 1103; note: the record names both GSK3A and GSK3B)). Conditions: fluorescence 635 nm, higher = more signal.

Compound | composite z-score
CC1CC/C=C\[C@H]2OC34C=CCN(CCN5CCOCC5)C(=O)[C@H]3N(CCCO)C(=O)[C@@H]4C2C(=O)O1 (stereo partly drawn) | -0.0682
COC(=O)C[C@H]1O[C@@]2(C[C@@H]1[Si](C)(C)C)C(=O)N(C)c1ccccc12 | 0.59
O=C1C2C=CC(C(O)c3cccs3)N(Nc3ccc([N+](=O)[O-])cc3)C2C(=O)N1c1ccccc1 (stereo not drawn) | 0.684
Cc1ccc(S[C@]2(C(=O)NCc3ccccc3)CC(=O)N(Cc3ccccc3C(F)(F)F)[C@@H]2c2ccc(CO)cc2)cc1 | -1.13
O=C1[C@H]2C=C(I)[C@H](C[C@@H]2c2ccccc2)[C@@]12CO2 | -0.326
C=CC[C@@]12N=C(c3ccc(OCCCO)cc3)O[C@@H]1c1ccccc1N(CCC)C2=O | 1.25
C=CCC(OC(C)=O)[C@@H]1[C@@H](N(Cc2cccc3ccccc23)C(=O)c2ccc(-c3ccccc3)cc2)c2cc(OCCCO)ccc2N1C(=O)Cc1ccc2ccccc2c1 (stereo partly drawn) | -0.328

Reference: PubChem BioAssay
